From PubChem
In the library only some 1.9% were active in any assay of this set; here they are far more common.
USP2a inh = qHTS Assay for Inhibitors of Ubiquitin-specific Protease USP2a Using CHOP2 as the Reporter; Ubiquitin carboxyl-terminal hydrolase 2 (Homo sapiens), O75604; USP2 core, Ub-CHOP2 coupled fluorogenic reporter, 485/531; Potency, µM (highest dose often 38.3 µM), for inactives: at the highest dose activity change, negative = inhibition, usual class: inhibitors; hit rate 0.01% among 330,000; AID 463254, 2010;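 further: potency means the concentration at half of the fitted maximal effect; plate controls were DMSO wells for no effect and full inhibition by NEM control for full effect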
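USP2 core (10nM final) preincubated 30min RT with compound in 20mM Tris-HCl pH 8.0, 2mM CaCl2, 2mM beta-mercaptoethanol, 0.05% CHAPS; 25nM Ub-CHOP2 plus 25nM reporter substrate added, fluorescence (Ex485/Em531) read after 60min.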
Pin1 inh = qHTS Assay to Find Inhibitors of Pin1; hit rate 0.009% among 390,000; Peptidyl-prolyl cis-trans isomerase NIMA-interacting 1 (Homo sapiens), Q13526; Potency, µM (top dose mostly 115 µM), without a hit: top-dose activity, negative = inhibition, actives largely listed as inhibitors; AID 504891, 2011; Pin1 FP peptide displacement, HiFluor488, 10 min; active means well fitted inhibition curve with a large enough effect in the polarisation, with a control signal flat, not every such curve was filed as active; inconclusive means small, poorly fitted or top-dose-only effect, or effect the other way, or a change in a side signal; inactive means no such curve, though single readings can be large or run the other way; the % refers to the polarisation; further: potency means the concentration at half of the fitted maximal effect; on the % scale 0 is the no-effect control and ±100 the full control effect
Target sequence (Q13526 whole entry, looked up): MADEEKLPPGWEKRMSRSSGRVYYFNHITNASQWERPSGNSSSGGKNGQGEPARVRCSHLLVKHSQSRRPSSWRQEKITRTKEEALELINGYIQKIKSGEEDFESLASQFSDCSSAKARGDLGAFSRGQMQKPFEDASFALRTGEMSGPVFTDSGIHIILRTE
ClpP mod = qHTS Assay for Activators of ClpP. AID 651965, 2013. purified B. subtilis ClpP, FRET peptide cleavage, 20 min. Potency, µM (titrated, usually from 57.5 µM), for inactives: at the top dose activity change, negative = active. hit rate 1.9% among 340,000; active means well fitted falling curve with a large enough effect; inconclusive means small, poorly fitted or top-dose-only effect; inactive means no such curve, though single readings can be large or run the other way; further: potency means the concentration at half of the fitted maximal effect; the source files actives as falling curves though it sought activators and does not explain the sign; nearly all actives have a fitted effect of over 65% in size
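Buffer: 100 mM Tris/HCl pH8, 100 mM KCl, 0.05% low protease BSA, 2.5% glycerol, 0.01% Tween-20. ClpP 10 microg/mL final; 20 min RT; delta FRET normalized to ADEP and DMSO controls.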
a7 integrin act = qHTS for Activators of Integrin-Mediated Alleviation for Muscular Dystrophy | alpha7betagal myoblasts, beta-gal FDG fluorescence, 48 h | Potency, µM (series often up to 38.3 µM), inactives show at the top dose activation, actives largely listed as activators | hit rate 0.064% among 350,000;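 further: potency means the concentration at half of the fitted maximal effect; 100% = response of the positive control SU9516; nearly all actives have a fitted effect of over 60% in size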
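Alpha7betagal+/- myoblasts (passage 13) were plated 16-24 hr, then exposed to compounds (1:260 dilution of DMSO stock) for 48 hours at 37C. After MPER lysis, β-galactosidase reporter activity was read as FDG fluorescence (ex 480/em 540) after 30 minutes.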
PKM2 act = qHTS Assay for Activators of Human Muscle isoform 2 Pyruvate Kinase. Potency, µM (titrated, usually from 57.5 µM), inactives show at the highest dose activation, hits mostly activators. Pyruvate kinase PKM (Homo sapiens), P14618. hit rate 0.34% among 260,000. AID 1631, 2009. purified PKM2, Kinase-Glo ATP luminescence, activation; response scale: 0% is enzyme alone, no compound; further: potency means the concentration at half of the fitted maximal effect; on the % scale 0 is the no-effect control and ±100 the full control effect; nearly all actives have a fitted effect of over 55% in size
Target sequence (P14618 whole entry, looked up, canonical isoform): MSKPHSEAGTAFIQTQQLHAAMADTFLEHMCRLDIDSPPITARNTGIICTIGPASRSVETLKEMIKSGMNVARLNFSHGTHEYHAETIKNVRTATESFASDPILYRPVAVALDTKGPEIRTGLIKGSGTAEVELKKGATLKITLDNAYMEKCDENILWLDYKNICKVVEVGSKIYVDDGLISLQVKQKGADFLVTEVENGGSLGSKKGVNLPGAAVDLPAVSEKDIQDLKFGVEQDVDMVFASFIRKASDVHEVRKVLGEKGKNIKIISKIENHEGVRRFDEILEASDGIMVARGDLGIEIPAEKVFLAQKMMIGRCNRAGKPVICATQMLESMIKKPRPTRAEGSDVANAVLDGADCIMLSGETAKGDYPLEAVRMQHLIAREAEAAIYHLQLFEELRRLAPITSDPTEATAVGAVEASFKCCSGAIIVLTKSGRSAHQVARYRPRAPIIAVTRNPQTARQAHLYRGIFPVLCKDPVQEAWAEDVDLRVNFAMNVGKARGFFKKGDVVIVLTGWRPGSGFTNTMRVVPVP
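Purified hPK-M2 (>95%) run at intermediate activity with 0.1 mM ADP and 0.5 mM PEP in 50 mM imidazole pH 7.2, KCl, MgCl2; 1 h room temperature. ATP formed read by Kinase-Glo luminescence; normalized to uninhibited and no-enzyme controls.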
IL-2 act = qHTS of IL-2 Activators | hit rate 0.065% among 360,000 | IL-2 activation reporter assay, cell-based qHTS; stimulated with anti-CD3/CD4/CD28 beads; in transgenic mouse T cells | activation, % (series mostly up to about 46 µM); in the data active means activation above about 50%; inconclusive means mostly about 30% to 49%; further: 0% is about no effect
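Unstimulated transgenic mouse T cells preincubated 60 min with compound, then stimulated with anti-CD3/anti-CD4-coated beads plus anti-CD28 for 18 h at 37 degrees C. IL-2 response read as EGFP and DsRed fluorescence by plate cytometry.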
* hit, by the source's call; ? = inconclusive; · = not tested or not shown; [ ] = remark or other dose. Unless noted, the call rests on the fitted dose curve; in most records, active means well fitted curve in the direction sought with a large enough effect; inconclusive means small, poorly fitted or top-dose-only effect, or another doubt; inactive means no such curve, though single readings can be large; an effect the other way counts as inactive or inconclusive.

SMILES	USP2a inh	Pin1 inh	ClpP mod	a7 integrin act	PKM2 act	IL-2 act
CC(C)c1ccc(NC(=O)c2cc3c([nH]c2=O)CC(C)(C)CC3=O)cc1	·	·	0%	·	·	·
CN(C)C(=O)COc1ccccc1C(=O)OCC(=O)N(CCC#N)c1ccccc1	·	·	-8%	·	·	·
COc1ccc(OCc2ccc(-c3nc(C#N)c(NCc4ccc(F)cc4)o3)o2)cc1	·	18%	32µM*	·	·	·
Cn1c2ccc(F)cc2c2nnc(SCC(=O)Nc3cccc(O)c3)nc21	-1%	?	·	13%	0.32µM*	1
CCOC(=O)CSc1nc(C)c2cc(C)c(C)cc2n1	-1%	13%	·	-1%	-1%	1
O=C(Nc1ccccc1)c1ccc(-c2ccc(Br)cc2)o1	0%	29%	-4%	?	1%	-1
CCOc1ccc(NC(=O)N(C(C)C)C2CCN(C(C)=O)CC2)cc1	·	0%	1%	·	·	·
COc1ccc2nc(/N=C(\N)NC(=O)C(C)(C)C)nc(C)c2c1	4%	5%	32µM*	7%	11%	0
Cc1ccc(C)c(NC(=O)CS(=O)(=O)c2c[nH]c3ccccc23)c1	-2%	-11%	0%	6%	1%	18
Cc1ccc(-c2cc(C)nc3ncnn23)cc1	2%	1%	5%	-6%	3%	-3
Cc1ccc(S(=O)(=O)c2cn(Cc3cccc(F)c3)c3cc(N4CCCC4)c(F)cc3c2=O)cc1	·	-5%	3.5µM*	·	·	·
Cc1cc(NC(=O)CCC(=O)N(Cc2cccnc2)C(C(=O)NC(C)(C)C)c2ccccc2Cl)no1 (stereo not given)	-6%	-1%	0%	4µM*	2%	-3
COc1ccc(Cl)cc1S(=O)(=O)N1CCN(S(=O)(=O)c2ccc3c(c2)OCCO3)CC1	·	10%	·	·	·	·
COc1ccccc1S(=O)(=O)N1CCn2cccc2C1C (stereo not given)	0%	?	28µM*	-7%	·	0
CCOC(=O)c1cc2c3ccccc3n(CC)c2nc1N	0%	8%	16µM*	19%	-13%	11
Cc1ccc(S(=O)(=O)c2cn(Cc3ccccc3)c3cc(N4CCCCC4)c(F)cc3c2=O)cc1	·	5%	?	·	·	·
Fc1ccccc1N1CCN(Cc2nnc(-c3ccc4c(c3)OCO4)o2)CC1	·	3%	35µM*	·	·	·
O=C(O)CCc1ccc(-c2cccs2)o1	-1%	-15%	-9%	-28%	21%	-2
Cc1ccc(-c2nc3cccnc3o2)cc1NC(=O)COc1ccc(C(C)(C)C)cc1	8%	2%	28µM*	-46%	7%	-1
COC(=O)c1cc(=O)nc2sc(-c3ccc(F)cc3)nn12	1%	?	28µM*	14%	-18%	-1
Cc1cccc(N2CCN(C(=O)Cn3c(-c4cccs4)cc4ccccc43)CC2)c1C	·	15%	16µM*	·	·	·
C#CCN(C1CCCC1)S(=O)(=O)C=C	·	·	-1%	·	·	·
Clc1nc(NCc2cccs2)c2[nH]cnc2n1	·	0%	0%	·	·	·
NS(=O)(=O)c1ccc(CCNc2nc3c(-c4cccc(F)c4)nnn3c3ccccc23)cc1	1%	-1%	22µM*	-17%	-14%	-2
COc1ccc(-c2cc(C(F)(F)F)c3c(N)c(C(=O)NCCSC)sc3n2)cc1	0%	?	·	-22%	-2%	119*
SMILES	USP2a inh	Pin1 inh	ClpP mod	a7 integrin act	PKM2 act	IL-2 act
COc1cc(OC)c(OC)cc1/C=N/NC(=O)CC1C(=O)NN=C1C (stereo not given)	-1%	2%	28µM*	8%	3%	1
Cc1cc(C)c(S(=O)(=O)ON2C(=O)c3ccccc3C2=O)cc1C	2%	-4%	8.9µM*	-23%	3%	0
COc1ccc(-c2nc3c(c4c2C[C@H](c2ccccc2)OC4)CN(C(=O)Nc2cccc(C#N)c2)CC3)c(C)c1	·	·	·	·	-1%[11.5 µM]	·
Cc1ccc2[nH]cc(/C=C/c3cc[n+](C)cc3)c2c1	?	?	·	-69%	·	71*
COC(=O)c1ccc(-c2ccco2)n1Cc1ccccc1Cl	-4%	22%	28µM*	5%	9%	-1
COc1cc(OC)c(NC(=O)N2CCOCC2)cc1Cl	2%	-2%	28µM*	-15%	7%[11.5 µM]	0
c1cc2c(cc1Cc1cncc(Cc3ccc4c(c3)OCO4)c1)OCO2	·	·	0%	·	·	·
Cc1cc(C)c(C)c(S(=O)(=O)N2CCN(S(=O)(=O)c3ccc4c(c3)OCCO4)CC2)c1C	·	1%	·	·	·	·
COC(=O)Cn1c(=NC(=O)c2cc(OC)cc(OC)c2)sc2cc(OC)ccc21	6%	27%	28µM*	-11%	-1%	-2
CC(=O)N(C)c1ccc(NC(=S)Nc2ccccc2)cc1	0%	0%	-2%	27%	-8%	-3
Cc1ccc(-c2cc(-c3ccc(F)cc3)c(C#N)c(N)n2)o1	3%	?	·	-5%	?	-1
CSc1nc(=O)[nH]c2nc[nH]c12	·	-5%	-17%	·	·	·
O=C(c1ccc(NS(=O)(=O)c2cccc3cccnc23)cc1)N1CCCCC1	3%	6%	1%	-10%	16µM*	1
Cc1c(NC2=NC3(CCCCC3)Cc3ccccc32)c(=O)n(-c2ccccc2)n1C	-4%	1%	-4%	19%	-1%	-1
COc1cccc(-c2c(-c3ccccc3OC)ncn2Cc2cccc(-c3ccccc3)c2)c1	·	·	28µM*	·	·	-1
CC(C)Sc1nnc(NC(=O)CCc2ccccc2)s1	-2%	2%	1%	11%	-5%	1
O=c1c2c3c(sc2[nH]c(=S)n1Cc1ccco1)CCC3	0%	?	-4%	-20%	11µM*	-1
CC[N+]1(CC(=O)c2ccc(Br)cc2)CCCCC1	·	·	1%	·	·	·
O=C(Cc1c(O)c2ccccc2[nH]c1=O)NCc1cccc(F)c1	0%	-2%	28µM*	-11%[7.66 µM]	-2%	-2
Cc1nn(CCc2nn[nH]n2)c2nc(-c3ccccc3)cc(C(F)(F)F)c12	1%	-3%	3%	2%	0%	-2
